# IL1B secr inh – inflammasome signaling inhibition, IL-1 beta readout | 4.7% of 360,000 active | THP-1 LPS/ATP IL-1B secretion, AlphaLISA, 16 h; stronger effect = lower value | activity change, % at 57.5 µM; in the data active = activity change below about -50%; inconclusive = mostly about -30% to -49%
#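 THP-1 cells pretreated 1 hr with compounds (up to 57.5 uM final), then stimulated with LPS (250 ng/mL final) plus ATP (1.25 mM final); secreted IL-1B measured by AlphaLISA after 16 hr, decreased signal indicating inhibition.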
# TDP1 cell CPT – growth inhibition of DT40 Tdp1-/-;hTDP1 cells with camptothecin (screen for TDP1 inhibitors); chicken DT40 Tdp1-/-;hTDP1 cells + 20 nM CPT, ATP luminescence, 48 h; Potency, µM (titrated, usually from 46.2 µM), for inactives: at the highest dose activity change, negative = growth inhibition, hits mostly inhibitors; 12% of 420,000 active; AID 686979; also: potency is read from the fitted curve at half-maximal effect; nearly all actives have a fitted effect of over 55% in size
#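 Cell growth measured by CellTiter-Glo luminescence after a minimum 48 h, 37 C compound exposure with 20 nM CPT in Tdp1-knockout DT40 cells stably expressing hTDP1, seeded 400/well; qHTS titration format.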
# HT1080-NT tox – kills 2HG-producing HT-1080-NT fibrosarcoma cells; Potency, µM (top dose mostly 46.1 µM), for the others: top-dose activity, negative = less viability, most hits filed as cytotoxic; 1.6% of 360,000 active; HT-1080-NT fibrosarcoma viability, CellTiter-Glo ATP luminescence, 48 h;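 also: NT is the 2HG producing partner of a matched IDH1 knockdown line; potency is read from the fitted curve at half-maximal effect; 0% = DMSO-treated cells and -100% = media-only wells without cells; nearly all actives have a fitted effect of over 55% in size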
#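 Compounds were tested in concentration-response format on HT-1080-NT cells for 48 hours at 37 degrees C. Cell viability came from CellTiter-Glo luminescence; curves were classified by r2, response magnitude and activity.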
# HT1080 IDH1KD tx – kills HT-1080 cells with IDH1 knockdown; HT-1080 IDH1 knockdown viability, ATP luminescence, 48 h; 2% of 360,000 active; Potency, µM (doses to about 46.1 µM), inactives show at the highest dose activity, negative = toxicity, actives largely listed as cytotoxic;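 also: potency is read from the fitted curve at half-maximal effect; 0% = DMSO wells and -100% = cell-free medium wells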
#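 % activity derives from luminescence (CellTiter-Glo), normalised to DMSO and no-cell wells. HT-1080-IDH1KD cells, 750/well, had 48 h compound exposure at 37 °C.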
# DT40 TDP1 no CPT – qHTS for Inhibitors of human tyrosyl-DNA phosphodiesterase 1 (TDP1): qHTS in cells in absence of CPT | DT40 Tdp1-/- hTDP1 cells, no CPT, ATP luminescence, 48 h | Potency, µM (titrated, usually from 46.2 µM), inactives show top-dose activity change, negative = growth inhibition, hits mostly inhibitors | 15% of 420,000 active; also: potency is read from the fitted curve at half-maximal effect; nearly all actives have a fitted effect of over 55% in size
#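 A cellular qHTS used chicken DT40 cells lacking endogenous Tdp1 but carrying stably transfected human TDP1. Compounds were applied without camptothecin, and cell growth kinetics were judged by ATP-dependent luminescence after ≥48 hr.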
# * hit, by the source's call; i = inactive; ? = inconclusive; nt = not tested or not shown. Compounds with a hit are over-represented: about 19% of the library has one in this group of screens. Unless noted, calls follow the shape of the dose curve; as a rule, active = well fitted curve in the direction sought with a large enough effect; inconclusive = small, poorly fitted or top-dose-only effect, or another doubt; inactive = no such curve, though single readings can be large; an effect the other way counts as inactive or inconclusive. Unless noted, % is scaled to controls: 0 for no effect and ±100 for the full control effect.
SMILES,IL1B secr inh,TDP1 cell CPT,HT1080-NT tox,HT1080 IDH1KD tx,DT40 TDP1 no CPT
O=C(c1cccc(S(=O)(=O)N2CCN(c3ccc(F)cc3)CC2)c1)N1CCN(c2ccccc2O)CC1,?,?,-7.1%,-24.6%,?
CCOC(=O)c1ccc(NC(C)=O)c([N+](=O)[O-])c1,19.1,25.9µM*,15.9%,18.4%,-100.5%
Cn1c(Sc2ccc(Cl)cc2)c(C=O)c2ccccc21,-81.0*,?,?,?,20.6µM*
CCOC(=O)C(Cc1c[nH]c2ccc([N+](=O)[O-])cc12)(NC(C)=O)C(=O)OCC,6.8,?,0.0%,-19.4%,?
Clc1ccccc1CSc1nc2ccncc2[nH]1,8.3,?,-21.6%,-17.3%,23.1µM*
O=C(N/N=C/c1ccc([N+](=O)[O-])cc1)c1cccc2cc[nH]c12,-11.6,-26.8%,-0.6%,-3.8%,?
CCc1nn(CC(=O)Nc2cccc(C(C)=O)c2)c(=O)c2cc3sccc3n12,nt,18.4µM*,nt,nt,?
Cc1ccc(-c2cc(C(=O)N3CCc4ccccc4C3)[nH]n2)cc1C,18.0,-4.1%,4.2%,-15.5%,?
CCCCCN(CCCCC)c1ccc(/C=C/c2ccnc3ccccc23)cc1,nt,?,nt,nt,12.6µM*
COc1ccc(Cl)cc1N1C(=O)CC(N2CCN(S(=O)(=O)c3ccccc3F)CC2)C1=O (centres undefined),19.5,-15.0%,-8.8%,-3.3%,-8.1%
COc1cccc(N2CCN(Cc3nc4ccccc4c(=O)[nH]3)CC2)c1,9.4,0.8%,-0.8%,2.1%,?
O=C(CSc1ccc(-c2nc3ccccc3[nH]2)cn1)N1CCN(C(=O)c2ccco2)CC1,8.4,23.1µM*,-3.0%,17.1%,?
CCOc1ccccc1N(CC(=O)NC1CCCC1)S(=O)(=O)c1ccc(C)cc1,0.0,?,-13.0%,0.1%,20.6µM*
Cc1ccc(-c2nc3c(C)cc(Br)cn3c2Cc2ccsc2)cc1,45.9,18.4µM*,?,16.4µM*,?
O=C(N/N=C1\C(=O)c2cccc3cccc1c23)c1ccc(O)cc1,-24.5,?,6.6%,17.9%,?
Nc1nc(-c2cc(O)ccc2[N+](=O)[O-])cc(-c2ccccc2)c1[N+](=O)[O-],2.4,7.31µM*,?,16.6%,8.2µM*
NC(=O)c1ccc[n+](Cc2ccccc2)c1,5.3,-5.5%,7.4%,0.7%,-1.6%
O=C(CCCSc1nnc(SCCCC(=O)c2ccc(F)cc2)s1)c1ccc(F)cc1,-80.6*,18.4µM*,-13.4%,-9.5%,?
Cc1ccc(Nc2nc(C)cc(C)c2C#N)c(C)c1,34.1,?,-0.8%,1.8%,-6.0%
COc1ccc(/C=C\C(=O)NCC(=O)N/N=C/c2cccc(OC)c2O)cc1,67.5,5.8µM*,-16.9%,0.2%,2.59µM*
O=S1(=O)C=C(Sc2nc3ccccc3s2)c2ccccc21,-66.3*,0.82µM*,2.31µM*,2.59µM*,0.651µM*
CN(C)c1ccc(Nc2ccc([N+](=O)[O-])cn2)cc1,-5.8,0.5%,-1.9%,0.1%,?
Cc1cc(C)cc(NC(=O)C2CC(=O)N(c3ccccc3)C2)c1 (centres undefined),nt,-24.0%,nt,nt,?
CCCCN(CC)C(=O)C1CCC(CNS(=O)(=O)c2cccc3nsnc23)CC1 (centres undefined),-4.2,23.1µM*,-2.6%,-11.1%,9.2µM*
COc1ccc(OC)c(S(=O)(=O)N2CCN(c3ccc(F)cc3)CC2)c1,-1.9,-18.4%,-6.7%,1.1%,-17.3%
SMILES,IL1B secr inh,TDP1 cell CPT,HT1080-NT tox,HT1080 IDH1KD tx,DT40 TDP1 no CPT
CN(C)c1ccc(/C=C/c2ccnc3ccccc23)c(N)c1,nt,0.631µM*,nt,nt,0.631µM*
COc1cccc(-c2ccc(NC(=O)C3CCCN(Cc4ccc(CO)o4)C3)cc2)c1 (centres undefined),-2.8,16.4µM*,1.1%,15.4%,16.4µM*
CCOC(=O)c1cc(-c2ccc(OC)cc2)n(CCC(=O)Nc2ccc(OC)cc2OC)c1C,nt,20.6µM*,nt,nt,20.6µM*
c1cnc2nc3c4ccccc4c4ccccc4c3nc2c1,?,?,-11.2%,-3.2%,14.6µM*
CCOc1ccc(CCN2C(=O)C(=O)N([C@@H](CC(C)C)CN3CCC[C@H]3CN3C(=O)C(=O)NC[C@@H]3Cc3ccccc3)C[C@@H]2Cc2ccc(O)cc2)cc1,0.0,?,?,?,?
Cc1nc2cc(-c3ccc(Cl)cc3)nn2c(NCCN(C)C)c1C,-75.4*,7.31µM*,?,-15.7%,7.31µM*
Cc1ccc(S(=O)(=O)NCC(=O)NCc2ccncc2)cc1,8.2,-12.2%,8.7%,8.8%,-3.7%
Clc1cc2cccnc2c2ccccc12,14.7,-2.1%,7.7%,10.7%,-2.8%
COC(=O)c1[nH]c2ccccc2c1CN1CCOCC1,-4.5,-2.5%,-0.6%,1.3%,4.3%
CC(=O)c1cccc(NC(=O)NNC(=O)c2ccc(-c3ccccc3)cc2)c1,-0.1,-0.4%,-1.2%,-2.6%,-6.5%
COc1cccc(/C=N/n2cnc3c(cnn3-c3ccccc3)c2=O)c1,-12.7,6.4%,-20.7%,-6.8%,-6.0%
CN1CCN(C(=O)C[C@H]2C[C@H]3c4cc(NC(=O)NC5CCCCC5)ccc4O[C@H]3[C@@H](CO)O2)CC1,-14.2,-3.3%,-1.2%,11.8%,9.8%
OC1CCC(Nc2ncnc3sccc23)CC1 (centres undefined),-3.3,-14.5%,-10.1%,-10.5%,?
CCOc1ccccc1C1NC(c2ccc3c(c2)OCO3)=CC(c2ccccc2O)N1 (centres undefined),nt,11.2µM*,nt,nt,14.1µM*
COc1ccc(-c2cc(C(=O)Nc3cccc(O)c3)on2)cc1OC,nt,-3.4%,nt,nt,-12.1%
CCN1CCN(c2oc(/C=C/c3ccc(OC)c(OC)c3)nc2C#N)CC1,nt,16.4µM*,nt,nt,?
O=c1[nH]c2c(cnn2-c2ccc(Cl)cc2)c(=O)n1-c1cccc(Cl)c1,11.1,?,-25.6%,-10.3%,29.1µM*
Cc1ccc(OCCn2c(C3CC(=O)N(Cc4ccc(F)cc4)C3)nc3ccccc32)c(C)c1 (centres undefined),nt,25.9µM*,nt,nt,20.6µM*
CC[C@]12c3[nH]c4ccc(OC)cc4c3CCN1C(=O)C(CC(=O)NC/C=C(\C)CCC=C(C)C)C[C@@H]2C(=O)N1CCN(C(=O)c2ccco2)CC1 (some centres undefined),-53.1*,?,-4.5%,-16.2%,?
Cc1cc2ncn(S(=O)(=O)c3ccc(S(N)(=O)=O)cc3)c2cc1C,16.5,-12.6%,7.3%,-2.5%,-36.1%
COC(=O)c1ccccc1-c1c2ccc(=N)cc-2oc2cc(N)ccc12,-91.6*,0.731µM*,6.51µM*,10.3µM*,0.581µM*
CN(C)c1ccc(CCc2ccnc3ccccc23)cc1,nt,12.6µM*,nt,nt,14.1µM*

# Screening results as filed in PubChem BioAssay.
